Assay outcomes as filed in PubChem BioAssay.
NadD block: inhibitors of S. aureus NadD, primary screen, biochemical, colorimetric, uHTS; Nicotinate-nucleotide adenylyltransferase NadD (Staphylococcus aureus N315); AID 602399, 2012; inhibition, % at 20 µM; 0.78% of 360,000 active; purified NadD enzyme, colorimetric absorbance read-out; in the data active = inhibition above about 26%
DAGLB inh: DAGLB lipase inhibitors, primary screen, biochemical, fluorescence, HTS | 0.059% of 340,000 active | HEK293T DAGLB membrane lysate, EnzChek fluorogenic substrate | inhibition, % at 5.17 µM | AID 504411, 2011 | Diacylglycerol lipase-beta (Homo sapiens), Q8NCG7; in the data active = inhibition above about 34%
DSG3 Ab inh: inhibitors of pemphigus antibody binding to DSG3, primary screen, biochemical, bead-based, flow cytometry, scFv-GFP; Desmoglein-3 (Homo sapiens), P32926; DSG3-coupled beads, scFv-anti-DSG3-GFP binding; stronger effect = lower value; binding (percent of control), % at 10 µM; 0.48% of 310,000 active; AID 588358, 2011;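 active = binding more than 3 SD below its plate's average and above zero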;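 note: hits lower antibody fragment binding to DSG3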
Target sequence (P32926 whole entry, looked up, the tested form may be a part): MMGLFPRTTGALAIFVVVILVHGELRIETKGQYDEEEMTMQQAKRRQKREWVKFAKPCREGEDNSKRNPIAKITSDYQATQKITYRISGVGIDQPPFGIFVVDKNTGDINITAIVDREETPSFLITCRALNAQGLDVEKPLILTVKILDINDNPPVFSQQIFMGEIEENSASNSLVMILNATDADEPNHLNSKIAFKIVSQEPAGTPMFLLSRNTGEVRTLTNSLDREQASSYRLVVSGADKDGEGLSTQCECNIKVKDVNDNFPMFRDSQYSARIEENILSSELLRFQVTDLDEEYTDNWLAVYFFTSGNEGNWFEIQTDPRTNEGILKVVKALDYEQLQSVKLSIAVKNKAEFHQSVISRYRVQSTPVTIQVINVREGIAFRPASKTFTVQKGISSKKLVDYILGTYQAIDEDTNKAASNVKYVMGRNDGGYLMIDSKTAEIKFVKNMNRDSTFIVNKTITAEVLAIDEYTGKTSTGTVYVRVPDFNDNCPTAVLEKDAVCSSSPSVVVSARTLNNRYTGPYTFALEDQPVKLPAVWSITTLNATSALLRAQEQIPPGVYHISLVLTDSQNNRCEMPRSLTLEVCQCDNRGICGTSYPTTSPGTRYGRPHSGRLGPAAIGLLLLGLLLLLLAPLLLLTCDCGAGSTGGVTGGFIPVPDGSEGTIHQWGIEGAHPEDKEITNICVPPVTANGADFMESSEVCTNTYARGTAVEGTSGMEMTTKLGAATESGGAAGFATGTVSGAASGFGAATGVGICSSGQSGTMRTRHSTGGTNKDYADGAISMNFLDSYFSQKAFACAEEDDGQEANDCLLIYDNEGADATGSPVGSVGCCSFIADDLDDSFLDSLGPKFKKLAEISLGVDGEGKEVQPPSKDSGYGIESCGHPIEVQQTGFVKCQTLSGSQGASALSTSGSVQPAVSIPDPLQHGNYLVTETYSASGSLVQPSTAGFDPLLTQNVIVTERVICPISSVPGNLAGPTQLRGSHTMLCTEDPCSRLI
bovine MsrA act: bovine MsrA enzyme activators, primary screen, biochemical, absorbance, HTS; purified bovine MsrA, absorbance read-out; activation, % at 10.6 µM; AID 602163, 2012; 0.3% of 360,000 active; Methionine sulfoxide reductase A (Bos taurus); in the data active = activation above about 7.5%
MsrA inh: bovine MsrA enzyme inhibitors, primary screen, biochemical, absorbance, HTS | purified bovine MsrA, absorbance read-out | Methionine sulfoxide reductase A (Bos taurus) | 0.75% of 360,000 active | inhibition, % at 15.5 µM; in the data active = inhibition above about 4.5%
rCAG RNA binder: binders of r(CAG) RNA repeats, primary screen, biochemical, fluorescence | r(CAG) RNA repeat, TO-PRO-1 dye displacement fluorescence | inhibition, % at 3 µM | 1.3% of 370,000 active;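 active = inhibition above the plate cutoff, the mean of all test compounds on that plate plus 3 SD, cut at about 35% in these data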;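 note: higher means more dye released from RNA so lower well fluorescence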
NadD inh conf: inhibitors of S. aureus NadD, confirmation, biochemical, colorimetric, single concentration | shares compounds with NadD block | purified S. aureus NadD, colorimetric enzyme assay | inhibition, % at 20 µM | 13% of 2,000 active | AID 624309, 2012; in the data active = inhibition mostly above about 42%, no sharp cut-off; inactive = mostly below about 42%
A number is an active result; . = inactive; / = not tested or not shown; ! = not confirmed by another sample. The list is not random: actives were taken first. Their share in the collection is about 3.2%.

SMILES	NadD block	DAGLB inh	DSG3 Ab inh	bovine MsrA act	MsrA inh	rCAG RNA binder	NadD inh conf
CCN(CC)CCCNC(=O)c1cn(C(C)c2ccccc2)nn1 (stereo not drawn)	/	/	/	/	/	.	/
CCc1ccc(NC(=O)C(C)OC(=O)c2cc(=O)[nH]c3ccc(S(=O)(=O)Nc4ccc(F)cc4)cc23)cc1 (stereo not drawn)	34	.	.	.	.	.	.
CSc1ncc(CN2CCCC(C(=O)Nc3ccc(-c4ccco4)cc3)C2)cn1 (stereo not drawn)	47	.	/	.	.	.	.
O=c1ccccn1Cc1ccccc1F	.	.	.	.	.	.	/
Oc1c(Br)cc(Br)cc1C=Nc1ccc2[nH]ncc2c1	30	.	.	.	.	.	.
CCOC(=O)/C=C1\CC(C(=O)OCC)Oc2c(OC)cccc21 (stereo not drawn)	39	.	.	.	.	.	.
CC1(C(=O)NS(=O)(=O)c2cccc(F)c2)CCN1C(=O)Cc1ccccc1 (stereo not drawn)	.	/	/	.	.	.	/
O=C(c1ccc2c(=O)n(Cc3ccco3)c(=S)[nH]c2c1)N1CCN(Cc2ccccc2)CC1	56	.	.	.	.	.	36
Cc1ccc(C(=O)c2ccccc2C(=O)O)c(O)c1	.	.	.	.	.	.	/
CCOc1ccc(CCN2C(=O)C(=O)N([C@@H](Cc3ccccc3)CN3CCC[C@H]3CN3C(=O)C(=O)NC[C@@H]3CC(C)C)C[C@@H]2Cc2ccc(O)cc2)cc1	30	/	/	.	.	.	.
O=C(COc1ncnc2sccc12)Nc1ccc(F)cc1F	30	.	.	.	.	.	.
COc1cccc(C2C(C#N)=C(N)OC3=C2C(=O)CC(c2ccco2)C3)c1OCc1ccc(F)cc1 (stereo not drawn)	31	.	.	.	.	.	.
COc1ccc(-c2nc(=S)c3c([nH]2)Oc2ccc(C)cc2C3)cc1O	30	.	.	.	.	.	.
COc1ccc2nc(N3C(=O)/C(=C/c4ccccc4)NC3=S)sc2c1	44	.	.	.	.	.	.
O=C(NCCN1CCC(n2c(=O)[nH]c3ccccc32)CC1)c1ccc(F)c(F)c1	.	/	/	.	.	.	/
COc1cccc(-c2cc(N3CCN(C(=O)c4ccoc4)CC3)n3nc(-c4cccc(Cl)c4)cc3n2)c1	37	.	.	.	.	.	.
Cn1c2ccccc2c(=O)c2cc(C#CC3=CCCCC3)ccc21	32	.	.	.	.	.	.
CCOc1ccc2nc(N3C(=O)/C(=C/c4ccccc4)NC3=S)sc2c1	33	.	.	.	.	.	.
CCN(CC)S(=O)(=O)c1ccc(NS(=O)(=O)c2ccc3oc(=O)[nH]c3c2)cc1	.	.	.	.	.	.	/
CC1CCN(S(=O)(=O)c2ccc(C(=O)Nc3ccccc3-c3nc4ccccc4[nH]3)cc2)CC1	29	.	.	.	.	.	.
COc1ccc(C(C(=O)NC2CCCC2)N(C(=O)c2snc(-c3ccc(F)cc3)c2N)c2cccc(F)c2)cc1 (stereo not drawn)	39	.	.	.	.	.	.
CCc1cccc2cc3c(N)c(C(=O)Nc4ccc(S(=O)(=O)N5CCCC5)cc4)sc3nc12	44	.	.	.	.	.	.
CCN(CC)S(=O)(=O)c1ccc(N2CCOCC2)c(NC(=O)C2CC2)c1	.	.	.	.	.	.	/
COc1ccc(C(C(=O)NC2CCCC2)N(C(=O)c2snc(-c3ccc(F)cc3)c2N)c2ccccc2)cc1 (stereo not drawn)	.	.	.	.	.	.	/
O=C(c1ccc2c(c1)[nH]c(=S)n1c3ccccc3nc21)N1CCN(c2cccc(Cl)c2)CC1	39	.	.	.	.	.	.
CN(C)c1ccc(-c2cccc(C3CC=CC4C3C(=O)N(Cc3ccccc3)C4c3ccc(C(F)(F)F)cc3)c2)cc1 (stereo not drawn)	31	.	.	.	.	.	.
